Assay results taken from paper PMC5540273 (PLoS ONE, 2017).

What follows are compounds tested on AKT3. Details: concentration: 1 μM, replicates: in singlicate; n = 1.
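Also: KINOMEscan kinase panel screen.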

SMILES	%Inh [%]
COc1ccc(Nc2nccc(N3CCC(NC(=O)c4cccc(NC(C)=O)c4)C3)n2)cc1 (centres unmarked) [GSK1379732]	23
CC(=O)Nc1n[nH]c2ncc(-c3ccccc3)cc12 [SB-548492]	5
COc1ccc(Nc2nccc(N3CCC(NC(=O)Nc4ccc5c(c4)OCO5)C3)n2)cc1 (centres unmarked) [GSK1379745]	0
CCCc1ccc(S(=O)(=O)NC2CCN(c3ccnc(Nc4ccc(OC)cc4)n3)C2)cc1 (centres unmarked) [GSK1379737]	0
Nc1nccc2scc(-c3ccc4c(c3)CCN4C(=O)Cc3cc(F)ccc3F)c12 [GSK2587663]	0
CS(=O)(=O)CCNCc1nc(-c2ccc3ncnc(Nc4ccc(OCc5cccc(F)c5)c(Cl)c4)c3c2)cs1.Cl [GW583340]	0
COc1ccc(NC(=O)Nc2ccc(C)c(-c3ccc(C(=O)Nc4ccncc4)cc3)c2)cc1 [GSK1398475]	0
FC(F)(F)c1cc(Nc2nccc(-c3c(-c4ccc(Cl)cc4)nn4ncccc34)n2)ccc1Cl [GW829351]	0
Cl.Cl.c1ccc(-c2cc3ccncc3cc2OC2CCNCC2)cc1 [GSK1122999]	0
Nc1nc(-c2ccc3c(N)n[nH]c3c2)cc(N2CCCCC2)n1 [GSK2228768]	0
COc1cc2c(Nc3cccc(NC(=O)c4ccccc4)c3)ncnc2cc1OCCCN1CCOCC1 [GSK223810]	0
Clc1cccc(-c2nc(Nc3ccncc3)c3ccccc3n2)c1 [GW873004]	1
CSc1ccc(NC2=C(c3ccccc3Cl)C(=O)NC2=O)cc1 [SB-342411]	0
O=C(Nc1ccccc1F)NC1CCN(c2ccnc(Nc3ccc(F)cc3)n2)C1 (centres unmarked) [GSK1379722]	0
Cc1ccc(NC(=O)c2cccc(C#N)c2)cc1-c1ccc(C(=O)Nc2ccncc2)cc1 [GSK1398463]	0
Nc1nc(-c2ccc3c(N)n[nH]c3c2)cc(N2CCC[C@@H](C(=O)Nc3ccccc3)C2)n1.O=C(O)C(F)(F)F.O=C(O)C(F)(F)F [GSK2288359]	0
CCc1nc(-c2cccc(C)c2)c(-c2ccnc(NC(=O)c3ccccc3)c2)s1	0
Cl.Fc1ccccc1COc1ccc(Nc2ncnc3ccc(-c4nnc(C(F)(F)F)o4)cc23)cc1Cl [GW424170]	0
Clc1cc(Nc2ncnc3cc[nH]c23)ccc1OCc1ccccn1	5
CC(C)N1CCC(n2cnc(-c3ccc(F)cc3)c2-c2ccnc(N)n2)CC1 [SB-223132]	0
COC(=O)c1cccc(NC(=O)NCCNc2ccnc(Nc3ccc(F)cc3)n2)c1 [GSK1379883]	0
Cc1ccc(C)c(NC(=O)NCCNc2ccnc(Nc3ccc(F)cc3)n2)c1 [GSK1379878]	0
CCC(CC)(CC)n1cnc2c(N)ncnc21 [SKF-97620]	2

Each compound was assayed on ALK. Details: concentration: 1 μM, replicates: in singlicate; n = 1.

SMILES	%Inh [%]
N#Cc1ccc(Oc2ccc(Nc3ncnc4cc[nH]c34)cc2Cl)cc1	0
Cc1cc(N2CCC(NS(=O)(=O)c3ccc(F)cc3)CC2)nc(Nc2cccc(C#N)c2)n1.O=C(O)C(F)(F)F [GSK1653537]	7
O=C(NCCCN1CCCC1=O)c1cnc(NCc2cc(Cl)ccc2Cl)nc1NC1CCNCC1	21
c1ccc(-c2ccc3c(-c4ccnc(Nc5ccc6c(c5)OCCO6)n4)cnn3n2)cc1 [GW818941]	0
CNc1nccc(-c2c(-c3ccc(F)cc3)ncn2CCCN2CCOCC2)n1 [SB-222516]	12
C[C@@H]1CCN(C(=O)CO)C[C@@H]1N(C)c1ncnc2[nH]ccc12	15
Cn1ccc2ncnc(Oc3ccc(NC(=O)Nc4cccnc4)c(Cl)c3)c21	0
O=C(c1ccc(-c2cc(-c3c[nH]nc3-c3ccccn3)ccn2)cc1)N1CCCC1 [GW792479]	16
O=C(Nc1n[nH]c2nc(-c3ccco3)c(Br)cc12)c1ccc(CN2CCCC2)cc1.O=C(O)[C@H](O)[C@@H](O)C(=O)O [SB-742352]	0
Nc1n[nH]c2nnc(-c3ccccc3)cc12 [SB-517389]	29
Oc1ccc2ncnc(Nc3ccc(OCc4ccccc4)cc3)c2c1 [GI262866]	21
O=C(CCO)NCCn1ccc2ncnc(Nc3ccc(Oc4cccc(C(F)(F)F)c4)c(Cl)c3)c21	0
Nc1nc(-c2cccnc2)c(-c2ccnc3ccccc23)s1 [GW684083]	22
COc1ccc(Nc2nccc(N3CCC(NC(=O)c4cccc(NC(C)=O)c4)C3)n2)cc1 (centres unmarked) [GSK1379732]	0
CC(=O)Nc1n[nH]c2ncc(-c3ccccc3)cc12 [SB-548492]	0
COc1ccc(Nc2nccc(N3CCC(NC(=O)Nc4ccc5c(c4)OCO5)C3)n2)cc1 (centres unmarked) [GSK1379745]	20
CCCc1ccc(S(=O)(=O)NC2CCN(c3ccnc(Nc4ccc(OC)cc4)n3)C2)cc1 (centres unmarked) [GSK1379737]	30
Nc1nccc2scc(-c3ccc4c(c3)CCN4C(=O)Cc3cc(F)ccc3F)c12 [GSK2587663]	8

SMILES	%Inh [%]
CS(=O)(=O)CCNCc1nc(-c2ccc3ncnc(Nc4ccc(OCc5cccc(F)c5)c(Cl)c4)c3c2)cs1.Cl [GW583340]	0
COc1ccc(NC(=O)Nc2ccc(C)c(-c3ccc(C(=O)Nc4ccncc4)cc3)c2)cc1 [GSK1398475]	18
FC(F)(F)c1cc(Nc2nccc(-c3c(-c4ccc(Cl)cc4)nn4ncccc34)n2)ccc1Cl [GW829351]	8
Cl.Cl.c1ccc(-c2cc3ccncc3cc2OC2CCNCC2)cc1 [GSK1122999]	23
Nc1nc(-c2ccc3c(N)n[nH]c3c2)cc(N2CCCCC2)n1 [GSK2228768]	14
COc1cc2c(Nc3cccc(NC(=O)c4ccccc4)c3)ncnc2cc1OCCCN1CCOCC1 [GSK223810]	21
Clc1cccc(-c2nc(Nc3ccncc3)c3ccccc3n2)c1 [GW873004]	33
CSc1ccc(NC2=C(c3ccccc3Cl)C(=O)NC2=O)cc1 [SB-342411]	0
O=C(Nc1ccccc1F)NC1CCN(c2ccnc(Nc3ccc(F)cc3)n2)C1 (centres unmarked) [GSK1379722]	26
Cc1ccc(NC(=O)c2cccc(C#N)c2)cc1-c1ccc(C(=O)Nc2ccncc2)cc1 [GSK1398463]	31
Nc1nc(-c2ccc3c(N)n[nH]c3c2)cc(N2CCC[C@@H](C(=O)Nc3ccccc3)C2)n1.O=C(O)C(F)(F)F.O=C(O)C(F)(F)F [GSK2288359]	5
CCc1nc(-c2cccc(C)c2)c(-c2ccnc(NC(=O)c3ccccc3)c2)s1	27
Cl.Fc1ccccc1COc1ccc(Nc2ncnc3ccc(-c4nnc(C(F)(F)F)o4)cc23)cc1Cl [GW424170]	0
Clc1cc(Nc2ncnc3cc[nH]c23)ccc1OCc1ccccn1	0
CC(C)N1CCC(n2cnc(-c3ccc(F)cc3)c2-c2ccnc(N)n2)CC1 [SB-223132]	12
COC(=O)c1cccc(NC(=O)NCCNc2ccnc(Nc3ccc(F)cc3)n2)c1 [GSK1379883]	32
Cc1ccc(C)c(NC(=O)NCCNc2ccnc(Nc3ccc(F)cc3)n2)c1 [GSK1379878]	2
CCC(CC)(CC)n1cnc2c(N)ncnc21 [SKF-97620]	0
